In PubChem BioAssay (Tox21):
“And” between values parts separate entries of the source, which are not always exact repeats. Equal entries are not always repeated. Inconclusive results are not listed. More than one record can exist for a structure, and the calls need not agree. The source made the active and inactive calls. Calls follow the shape of the dose curve; as a rule, active = well fitted curve in the direction sought with a large enough effect in the repeat runs; inconclusive = weak or mixed curves; inactive = no such curve, though single readings can be large; an effect the other way counts as inactive or inconclusive.

Tested on: not listed separately
Assay: qHTS assay to identify small molecule antagonists of the estrogen receptor alpha (ER-alpha) signaling pathway using the BG1 cell line - cell viability counter screen (AID 743081);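 also: compound given together with 17beta-estradiol as the ER stimulus; nearly all actives have a fitted effect of over 45% in size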
Conditions: BG1Luc4E2 viability, CellTiter-Fluor, 22 h; series mostly up to 70.3 µM; activity change, negative = cytotoxicity: at the top concentration
% is scaled to controls: 0 for no effect and ±100 for the full control effect; potency is read from the fitted curve at half-maximal effect.

SMILES | Potency | activity change, negative = cytotoxicity
CC1(C)[C@H](C(=O)O[C@H](C#N)c2cccc(Oc3ccccc3)c2)[C@@H]1C=C(Br)Br | inactive | 
CCCN(CCC)C(=O)Cc1c(-c2ccc(Cl)cc2)nc2ccc(Cl)cn12 |  | -8.32% (inactive)
Cc1ncc(C[n+]2csc(CCO)c2C)c(N)n1 |  | 0.331% (inactive)
O=S(=O)(Cl)Cl |  | 3.29% (inactive)
CN1C[C@H](C(=O)N[C@]2(C)O[C@@]3(O)[C@@H]4CCCN4C(=O)[C@H](Cc4ccccc4)N3C2=O)C=C2c3cccc4[nH]cc(c34)C[C@H]21 | 16.8 µM (active) and 27.4 µM (active) | 
CC(C)(C)CC(C)(C)c1ccc(O)cc1 |  | -11.1% (inactive)
O=C(O)COc1cc(Cl)c(Cl)cc1Cl | inactive | 
O=C(O)C(O)C(O)C(=O)O (configuration not stated) |  | 2.89% (inactive)
COC(=O)Cc1ccccc1 |  | 7.35% (inactive)
CCOP(=O)(SC(C)CC)N1CCSC1=O (configuration not stated) |  | 0.0281% (inactive)
C=CCN1C[C@H](C)N([C@H](c2ccc(C(=O)N(CC)CC)cc2)c2cccc(OC)c2)C[C@H]1C |  | -16.3% (inactive)
O=C(O)c1cc(I)cc(I)c1I |  | 29.7% [at 95 µM] (inactive)
C[C@@H]1C[C@@H]([C@H](O)CC2CC(=O)NC(=O)C2)C(=O)[C@@H](C)C1 | inactive | 
CC(C)CCCCCCCOC(=O)c1ccccc1C(=O)OCCCCCCCC(C)C |  | 1.31% (inactive)
O=C(NC(=O)c1cc(F)c(F)cc1Cl)Nc1cc(F)ccc1N1CCC(C(=O)O)CC1 |  | 8.85% (inactive)
NC(=S)c1c(Cl)cccc1Cl |  | 12.6% (inactive)

SMILES | Potency | activity change, negative = cytotoxicity
C[CH2][Hg][S]c1ccccc1C(=O)O | 21.1 µM (active) and 17.2 µM (active) | 
CC1(C)CC(=O)CC(C)(C)N1[O] |  | 12.3% (inactive)
[Cl-].[Cl-].[Hg+2] | 54.2 µM (active) and inactive | 
CN1CC[C@]23c4c5ccc(O)c4O[C@H]2[C@@H](O)C=C[C@H]3[C@H]1C5 |  | -1.65% (inactive)
CC(C)[C@@H](C(=O)O[C@@H](C#N)c1cccc(Oc2ccccc2)c1)c1ccc(Cl)cc1 | inactive | 
CCCCCCCCCCCCN=C(N)N |  | -12.7% [at 3.79 µM] (inactive)
O=C1NC(=O)C(=O)C(=O)N1 |  | 0.237% [at 95 µM] (inactive)
CCCCCCCCn1sccc1=O | inactive | 
COC1=CC(=O)O[C@@H](/C=C/c2ccc3c(c2)OCO3)C1 |  | 6.85% (inactive)
CCC1(C2=NCCN2)Cc2ccccc2O1 (configuration not stated) |  | -0.886% (inactive)
CC(Oc1cc(Cl)c(Cl)cc1Cl)C(=O)O (configuration not stated) |  | -1.09% (inactive)
CNC(=O)Oc1cccc(N=CN(C)C)c1 |  | -4.29% (inactive)
NCCc1cc(O)c(O)cc1O |  | -8.29% (inactive)
CN(C)C(=O)Nc1cccc(OC(=O)NC(C)(C)C)c1 |  | -0.105% (inactive)
CN1C(=O)CN=C(c2ccccc2)c2cc([N+](=O)[O-])ccc21 |  | -20.7% (inactive)
O=C(O)C(F)(F)C(F)(F)C(F)(F)C(F)(F)C(F)(F)C(F)(F)C(F)(F)C(F)(F)F |  | -6.98% (inactive)

Molecular target: Aromatase (Homo sapiens) (UniProt P11511)
Assay: qHTS assay to identify aromatase inhibitors (AID 743083); also: nearly all actives have a fitted effect of over 55% in size
Conditions: MCF-7 aro ERE, testosterone-driven ERE luciferase, 24 h; series mostly up to 70.3 µM; activity, negative = inhibition: at the top concentration

Aromatase (Homo sapiens), sequence (P11511 whole entry, looked up): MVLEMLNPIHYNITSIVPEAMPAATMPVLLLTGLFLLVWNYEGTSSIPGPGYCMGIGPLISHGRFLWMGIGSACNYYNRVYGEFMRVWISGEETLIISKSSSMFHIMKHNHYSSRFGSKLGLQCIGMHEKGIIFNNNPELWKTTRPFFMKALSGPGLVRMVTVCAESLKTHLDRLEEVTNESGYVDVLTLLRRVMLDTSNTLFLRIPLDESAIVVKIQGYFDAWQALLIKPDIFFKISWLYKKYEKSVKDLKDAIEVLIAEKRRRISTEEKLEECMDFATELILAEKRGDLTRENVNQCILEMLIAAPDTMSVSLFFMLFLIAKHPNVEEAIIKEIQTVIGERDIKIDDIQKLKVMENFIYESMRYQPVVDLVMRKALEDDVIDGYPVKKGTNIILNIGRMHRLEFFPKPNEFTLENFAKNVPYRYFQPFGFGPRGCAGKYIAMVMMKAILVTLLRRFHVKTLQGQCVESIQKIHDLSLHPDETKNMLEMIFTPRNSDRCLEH

SMILES | Potency | activity, negative = inhibition
CC1(C)[C@H](C(=O)O[C@H](C#N)c2cccc(Oc3ccccc3)c2)[C@@H]1C=C(Br)Br | inactive | 
CCCN(CCC)C(=O)Cc1c(-c2ccc(Cl)cc2)nc2ccc(Cl)cn12 |  | -5.25% (inactive)
Cc1ncc(C[n+]2csc(CCO)c2C)c(N)n1 | inactive | 
C[C@H](N)[C@H](O)c1ccc(O)c(O)c1 |  | -17.3% (inactive)
O=S(=O)(Cl)Cl |  | 11.9% (inactive)
CN1C[C@H](C(=O)N[C@]2(C)O[C@@]3(O)[C@@H]4CCCN4C(=O)[C@H](Cc4ccccc4)N3C2=O)C=C2c3cccc4[nH]cc(c34)C[C@H]21 | inactive | 
COc1ccc(C(=O)c2c(C)n(CCN3CCOCC3)c3ccccc23)cc1 |  | -11.5% (inactive)
O=C(O)COc1cc(Cl)c(Cl)cc1Cl | inactive | 
O=C(O)C(O)C(O)C(=O)O (configuration not stated) |  | -1.16% (inactive)
COC(=O)Cc1ccccc1 |  | 3.69% (inactive)
CCOP(=O)(SC(C)CC)N1CCSC1=O (configuration not stated) |  | 3.95% (inactive)
C=CCN1C[C@H](C)N([C@H](c2ccc(C(=O)N(CC)CC)cc2)c2cccc(OC)c2)C[C@H]1C |  | 2.9% (inactive)
O=C(O)c1cc(I)cc(I)c1I |  | 20.8% [at 95 µM] (inactive)
C[C@@H]1C[C@@H]([C@H](O)CC2CC(=O)NC(=O)C2)C(=O)[C@@H](C)C1 | 750 nM (active) and 383 nM (active) | 
CC(C)CCCCCCCOC(=O)c1ccccc1C(=O)OCCCCCCCC(C)C |  | 16.9% (inactive)
CCC1(CCC(C)C)C(=O)NC(=O)NC1=O |  | -16.8% (inactive)
O=C(NC(=O)c1cc(F)c(F)cc1Cl)Nc1cc(F)ccc1N1CCC(C(=O)O)CC1 |  | -5.87% (inactive)
NC(=S)c1c(Cl)cccc1Cl |  | -1.78% (inactive)

SMILES | Potency | activity, negative = inhibition
C[CH2][Hg][S]c1ccccc1C(=O)O | 5.96 µM (active) and 1.09 µM (active) | 
CC1(C)CC(=O)CC(C)(C)N1[O] |  | -7.38% (inactive)
[Cl-].[Cl-].[Hg+2] | 13.3 µM (active) and 1.36 µM (active) and 15.4 µM (active) | 
CN1CC[C@]23c4c5ccc(O)c4O[C@H]2[C@@H](O)C=C[C@H]3[C@H]1C5 |  | -5.06% (inactive)
CC(C)[C@@H](C(=O)O[C@@H](C#N)c1cccc(Oc2ccccc2)c1)c1ccc(Cl)cc1 | inactive | 
CCCCCCCCCCCCN=C(N)N |  | -1.41% [at 3.79 µM] (inactive)
O=C1c2ccccc2C(=O)N1SC(Cl)(Cl)Cl | 3.02 µM (active) and 4.86 µM (active) | 
O=C1NC(=O)C(=O)C(=O)N1 |  | 15% [at 95 µM] (inactive)
CCCCCCCCn1sccc1=O | 10.9 µM (active) and 32.1 µM (active) | 
COC1=CC(=O)O[C@@H](/C=C/c2ccc3c(c2)OCO3)C1 |  | 6.16% (inactive)
CCC1(C2=NCCN2)Cc2ccccc2O1 (configuration not stated) |  | -15.5% (inactive)
CC(Oc1cc(Cl)c(Cl)cc1Cl)C(=O)O (configuration not stated) |  | 28.4% (inactive)
CNC(=O)Oc1cccc(N=CN(C)C)c1 |  | 4.76% (inactive)
NCCc1cc(O)c(O)cc1O |  | 1.39% (inactive)
CN(C)C(=O)Nc1cccc(OC(=O)NC(C)(C)C)c1 |  | 7.54% (inactive)
CN1C(=O)CN=C(c2ccccc2)c2cc([N+](=O)[O-])ccc21 |  | 73.2% (inactive)
O=C(O)C(F)(F)C(F)(F)C(F)(F)C(F)(F)C(F)(F)C(F)(F)C(F)(F)C(F)(F)F |  | 29.6% (inactive)
